# Whole data set: some 33,000 sequences, median “E-score (-0.5 to 0.5)” near -8e-05, cut for the highest 2% near 0.23. This is one part of a sample in which the highest values are shown more often than they occur.
# Biological target: T1, Nrg2 (UniProt P38082)
# T1 sequence: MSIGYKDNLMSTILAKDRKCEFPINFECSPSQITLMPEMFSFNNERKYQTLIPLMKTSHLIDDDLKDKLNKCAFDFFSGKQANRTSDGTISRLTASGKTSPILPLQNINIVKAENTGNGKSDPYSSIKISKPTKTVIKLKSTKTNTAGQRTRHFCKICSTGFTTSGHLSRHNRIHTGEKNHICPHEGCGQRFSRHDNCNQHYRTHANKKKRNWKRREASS
# Assay: PBM E-score (8-mer binding enrichment) (E-score (-0.5 to 0.5)); higher = stronger / more preferred TF binding
# Details: protein concentration: 100 nM; construct: GST-full length
# Outline: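 Bound GST-tagged yeast transcription factors, applied at about 100-200 nM to double-stranded universal all-10-mer Agilent arrays, were detected with fluorescent anti-GST. Scans were normalised with masliner. A modified Wilcoxon-Mann-Whitney statistic, the E-score, was assigned to each ungapped eight-base word pooled with its reverse complement by the Universal PBM Analysis Suite.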
row,Sequence,PBM E-score
1,CATTAAAC,0.0682
2,TACCCCAA,0.247
3,CCGCAGAC,-0.105
4,ATGGAATC,0.267
5,CAATAACA,0.0577
6,CATGGCCC,-0.066
7,CATTCGAA,0.0948
8,CACCGCGC,-0.0311
9,CCGAACGC,0.0363
10,GTTTATTA,0.194
11,TTGAACAA,-0.0525
12,CAGACAAC,0.178
13,ACTCTATG,0.056
14,GTAAGACA,-0.0374
15,AGATTATA,0.0559
16,CCAGGGCC,0.106
17,CAGGCCTG,0.115
18,AATTAATT,-0.112
19,CTAGTACA,0.0576
20,CAACTCGA,0.0207
21,ACAACATA,0.268
22,ATCTCTCA,0.236

row,Sequence,PBM E-score
1,GCAGGGGA,-0.192
2,ACGCGCGC,0.279
3,ATTCAGGG,0.367
4,ACCATCTC,0.0848
5,AAGAATCC,0.0617
6,GTCGTTTA,-0.00227
7,CAAGCGCC,-0.196
8,CCGCGCAG,0.0598
9,ACCCCTGA,0.297
10,ATATCCGG,0.0451
11,AGACAGTA,0.0173
12,ATAATTAC,0.176
13,AAGACAAG,-0.0376
14,TCCCTGAA,0.25
15,ACTTGAAA,-0.108
16,AATGACGG,0.125
17,GGGTCTCA,0.0513
18,TCCGTGCA,0.134
19,AAGGGGCG,-0.117
20,CTAAAAGA,-0.198
21,ATCCGAAG,-0.0314
22,GCAGTGCA,-0.0476

row,Sequence,PBM E-score
1,AGTTTGAC,-0.104
2,CATGGTCG,-0.0584
3,AAACCGCC,0.041
4,CGGAGGCA,-0.134
5,TAAATGAA,0.0819
6,GAGCTACA,-0.114
7,CTTAGTCA,-0.0736
8,CCAGATAC,-0.0175
9,TAGTTTCA,0.258
10,GACTCTCA,-0.0326
11,TAAATCGA,0.151
12,ATGCGCAC,0.142
13,GCGCAGAA,0.248
14,ATATAGTG,0.241
15,ACCTTCTA,-0.0686
16,AGTTTCGA,0.0135
17,CCTGATAC,0.229
18,TAACAATA,0.132
19,CTTCGCGC,0.232
20,GGTAACGA,-0.00769
21,ATATTAAC,0.176
22,CCTGAAGG,-0.0247

row,Sequence,PBM E-score
1,AATTGCTG,0.257
2,CCCGAGGC,-0.176
3,AACAAATG,0.0558
4,ATTGAACG,-0.0983
5,AATTAATA,0.303
6,ATTATTTA,0.173
7,AACCTCCT,-0.264
8,ATCGAGGG,0.12
9,AAGGGCCT,0.0464
10,AACCTTGC,-0.0724
11,GAAATGAA,0.29
12,AGTGAATC,0.0226
13,GCTAGCAA,-0.0969
14,TATATTAA,0.234
15,ATTTCCAG,0.0415
16,ATCCAGGC,0.0212
17,ATACGCAG,-0.235
18,TAATATAA,0.302
19,AACTACTA,0.296
20,TACAAGCA,0.121
21,TAACGTCA,0.0193
22,CTGTATTA,0.147

row,Sequence,PBM E-score
1,AGCGATCC,-0.129
2,GATTAGAA,0.0967
3,ACTAATCG,0.278
4,ACTATGAG,-0.0885
5,TCGAACAA,0.259
6,CTCTGGTA,-0.0435
7,ATAGGTTA,-0.00463
8,ACCAGGGA,0.122
9,AGCGCGCC,0.0741
10,ATGCATCG,0.0353
11,AGTAAGGA,-0.00565
12,GGATAGTA,0.177
13,GTGTAGCA,-0.149
14,AATTGGGG,-0.0654
15,AGCTTTAG,-0.105
16,ACCGATCG,-0.0446
17,CTATATTA,0.229
18,GTTTGTGA,-0.00935
19,CACGCAGC,-0.0258
20,CGGACGAA,0.233
21,AAAAGTAG,0.0358
22,CCGCGATA,0.117
